# In all, about 370,000 compounds went through this assay and about 5,400 (1.5%) were called active. What follows is part of a selection rich in actives, with near analogues and random picks from the rest. A number with no mark means an inactive call.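 How the source made its calls: active means activation above the mean of all tested compounds plus 3 SD (cut at about 5.5% in these data); inactive means the rest.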
# Tested on: DAF-12 nuclear receptor (Haemonchus contortus)
# Assay: hcDAF-12 driven luciferase reporter activation – cell-based, luminescence, HEK293, lit1-tk-luc reporter, primary screen (AID 652067);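 further: 100% = response to 3 µM Δ7-dafachronic acid high control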
# Settings: HEK293 hcDAF-12 lit1-tk-luc reporter, at 6.8 µM, active compounds read high, 0% DMSO, 100% Δ7-dafachronic acid
row,SMILES,activation
1,Nc1nonc1-n1nnc(C(=O)N/N=C/c2ccc(Cl)cc2)c1-c1ccc2c(c1)OCO2,0.66%
2,CCC(c1nc2ccccc2[nH]1)n1c(=O)c(-c2cccs2)nc2ccccc21 (stereo unspecified),-1.27%
3,CCOc1ccc(C2c3[nH]c4ccccc4c3CCN2Cc2cccn2-c2ncccn2)cc1 (stereo unspecified),1.92%
4,C=CCN(C(=O)[C@@H](CCCC)[C@@H](O)c1ccc(Cl)cc1)c1ccccc1,-1.78%
5,NC(=S)NN=Cc1ccc(OC(=O)COc2cc(Cl)c(Cl)cc2Cl)cn1,-1.62%
6,COC(=O)[C@H](C(C)C)N(CCc1cn(Cc2ccccc2)nn1)S(=O)(=O)c1ccc(F)cc1Br,-3.41%
7,COc1cc2ccccc2cc1C(=O)N(CCN(C)C)c1nc2c(F)cccc2s1,6.37% (active)
8,Cc1ccc(C)c(NC(=O)COC(=O)Cn2c(C)csc2=O)c1,-0.15%
9,Cc1ccc(-n2c(SCC(=O)Nc3cccc4ccccc34)nnc2-c2ccccn2)cc1,0.59%
10,COc1cccc(-n2c(=S)[nH]c3c(oc4ccccc43)c2=O)c1,5.86% (active)
11,O=C(COC(=O)/C=C/c1ccc(Cl)cc1)NC1CCS(=O)(=O)C1 (stereo unspecified),-0.16%
12,N#Cc1c(NC(=O)C2CCCO2)sc2c1CCCCC2 (stereo unspecified),6.65% (active)
13,COc1ccc(Cn2cc(COC(=O)N(C)Cc3ccccc3)nn2)cc1,-0.59%
14,O=C(Nc1ccccc1)Nc1nnc(COc2ccccc2F)s1,-0.12%
15,CN(CC(=O)NC(=O)Nc1ccccc1F)Cc1ccccc1,-0.6%
16,O=S1(=O)c2c(cccc2N2CCCCC2)O[C@H](COCc2ccccc2)CN1C1CC1,-2.09%
17,CN(C(N)=NC(=O)/C=C/c1ccccc1)C(C#Cc1ccccc1)Cc1ccccc1 (stereo unspecified),-0.54%
18,CCN(CC)CCn1c(/N=C/c2cc(Br)ccc2O)nc2ccccc21,6.13% (active)
19,Oc1c(Cl)cc(Cl)cc1/C=N/c1ncn[nH]1,-0.22%
20,Cc1ccc(Cn2cc(CN3[C@@H](C)COc4cc(Br)ccc4S3(=O)=O)nn2)cc1,-3.6%
21,COc1ccccc1NC(=O)c1ccc(C)s1,9.1% (active)
22,Nc1nc2c(ncn2[C@@H]2O[C@H](C(=O)N[C@@H](Cc3ccccc3)C(=O)NCc3ccccc3)[C@@H](O)[C@H]2O)c(=O)[nH]1,1.55%
23,COc1ccc(C)cc1NC(=O)CN1c2cccc3cccc(c23)S1(=O)=O,-2.24%

row,SMILES,activation
1,CCCn1c(C)cc(C(=O)COC(=O)c2c(C)nn(-c3ccccc3)c2C)c1C,-1.95%
2,O=C(CSc1nc2ccccc2n1Cc1ccccc1Cl)N/N=C\c1c[nH]c2ccccc12,1.72%
3,C[C@H]1CN([C@@H](C)CO)C(=O)CCCn2nncc2CO[C@@H]1CN(C)C(=O)Nc1ccc(N2CCN(C)CC2)cc1,-1.4%
4,CCOC(=O)CNC(=O)CSc1ncccc1-c1nc2ccccc2[nH]1,1.6%
5,CCOc1ccc2[nH]c(=S)sc2c1,-0.28%
6,CCn1c(SC)nc(O)c(C(c2ccc(OC)c(O)c2)c2c(O)nc(SC)n(CC)c2=O)c1=O,-1.4%
7,COC(=O)C1CN(CC(C)C)CCS(=O)(=O)N1Cc1ccc(F)cc1 (stereo unspecified),-1.55%
8,CC(C)c1ccc(Nc2nnc(SCC(=O)c3nnc(-c4ccccc4)o3)s2)cc1,6.6% (active)
9,COc1ccc(-c2cn3ccsc3n2)cc1,6.33% (active)
10,COC(=O)[C@]12C[C@H](CC(=O)NCc3ccccc3)C(=O)N(CCC3=CCCCC3)C1=C[C@H](C(C)(C)C)O[C@@H]2C,0.06%
11,O=C(O)c1n[nH]nc1-c1ccccc1,-0.64%
12,Cc1csc(NC(=O)Nc2ccccc2[N+](=O)[O-])n1,13.9% (active)
13,COc1ccc([C@H]2[C@H](C(C)=O)N3N=Cc4ccccc4C3C23C(=O)OC(C)(C)OC3=O)cc1 (stereo partly specified),-0.72%
14,Cc1c(C=O)c2ccccc2n1CC(=O)O,9.3% (active)
15,O=C(NCCCn1ccnc1)c1cc(-c2ccccc2)on1,6.25% (active)
16,CC(CCc1ccccc1)NC(=O)c1cnc(Cl)c(Cl)c1 (stereo unspecified),6.18% (active)
17,Cc1sc2nc(SCC(=O)c3ccc(O)c(O)c3)n(Cc3ccco3)c(=O)c2c1C,-0.45%
18,COc1cc(OC)cc(-c2nc3ccccc3c(=O)n2NC(=O)c2cccnc2Cl)c1,-1.71%
19,CCN(CC)C(=O)CC[C@@H]1CC[C@]2(CCCN(S(=O)(=O)C3CCCCC3)C2)O1,-3.16%
20,CC(=O)OCC(C)n1c(=O)c2ccccc2n1C(C)=O (stereo unspecified),-0.22%
21,N#Cc1ccccc1OC[C@@H](O)CN1CCC(C(O)(c2ccccc2)c2ccccc2)CC1,-1.36%
22,COC(=O)[C@]12C[C@H](CC(=O)NCc3ccccc3)C(=O)N(CCC3=CCCCC3)C1=C[C@H](C(C)C)O[C@@H]2C1CC1,-1.01%
23,COC(=O)[C@]12C[C@H](CC(=O)N3CCN(C(=O)C4CC4)CC3)C(=O)N(Cc3ccc4c(c3)OCO4)C1=C[C@H](C(C)(C)C)O[C@@H]2C,-0.45%

row,SMILES,activation
1,CC(C)c1ccc(C(=O)NCCCc2ccccc2)cc1,2.26%
2,CN1C[C@]2(C=C3CCCCC3n3c(=O)n(-c4ccccc4)c(=O)n32)N=C1NC(=O)c1ccccc1 (stereo partly specified),-1.23%
3,C=CCN1[C@@H](Cc2ccccc2)COc2cccc(N3CCSCC3)c2S1(=O)=O,-1.72%
4,CN(C(=O)Cn1nnc(-c2ccc(F)cc2)n1)C1CCS(=O)(=O)C1 (stereo unspecified),0.43%
5,C/C(=N\NC(=S)Nc1ccc(C)cc1)c1cc2ccccc2o1,-0.69%
6,Nc1ccc2[nH]c(=S)sc2c1,7.75% (active)
7,Cc1c(Cl)cccc1NC(=O)NCCCN1CCCC1=O,-0.07%
8,Cn1ccnc1SCC(=O)Nc1ccc2c(c1)OCCO2,6.79% (active)
9,CN(C)Cc1cn(-c2ccc(-c3noc4c3C(=O)N(CC(=O)N3CCOCC3)CC4)cc2)nn1,2.44%
10,COc1ccc(/C=C2\CC3(OC(C)=O)CCCN2C3)cc1 (stereo unspecified),-3.46%
11,C[C@H](C(=O)N(C)c1ccccc1)[C@@H](O)c1ccc2ccccc2c1,0.57%
12,Cc1c(C(N)=O)sc2ncn(CCOc3ccccc3)c(=O)c12,-0.81%
13,CCOc1ccccc1Nc1nnc(SCC(=O)Nc2cc(C)on2)s1,-3.24%
14,C=CCn1c(CCNC(=O)c2cccs2)n[nH]c1=S,1.16%
15,O=C(CSC(=S)N1CCOCC1)c1ccccc1,6.9% (active)
16,C=C1C(C(C)C)N(C)C2=NC(c3ccccc3)CC(=O)N12 (stereo unspecified),-1.26%
17,CCNC(=O)c1cccc(NC(=O)C2CC(=O)N(CCc3ccccc3)C2)c1 (stereo unspecified),-0.37%
18,O=C(CCOc1ccccc1)NCc1ccccc1,0.79%
19,CCOC(=O)N1CCN(C(=O)C[C@H]2C[C@@]3(C(=O)OC)C(=C[C@H](C(C)(C)C)O[C@@H]3C)N(Cc3ccc(Cl)cc3Cl)C2=O)CC1,-1.96%
20,N=c1c2c3c(sc2nc2n1CCCCC2)CCCC3,0.65%
21,Cc1cccc(NC(=O)c2ccc3ccccc3n2)n1,9.6% (active)
22,CCOC(=O)CNC(=O)N(C)[C@H]1C[C@H]2c3[nH]c4c(-c5ccc6c(c5)OCO6)cccc4c3CCN2C(=O)[C@H]1[C@H](C)O,-1.87%
23,CC(C)n1c(NCc2c[nH]c3ccccc23)nc2ccccc21,1.49%

row,SMILES,activation
1,COc1ccc(S(=O)(=O)Nc2ccc3c(c2)C(=O)N([C@H](C)CO)C[C@H](C)[C@@H](CN(C)C)OCCCC[C@H](C)O3)cc1,-1.41%
2,CC(C)N1CCCCC(NC(=O)c2ccc3ccccc3c2)C1=O (stereo unspecified),-0.97%
3,COCCN(CCOC)S(=O)(=O)c1ccc(C(=O)Nc2nc3c(s2)CCc2ccccc2-3)cc1,-3.08%
4,Cc1ccc(NC(=O)N2c3ccccc3SC2c2ccco2)c(C)c1 (stereo unspecified),0.47%
5,CN1CCN(c2ccc(NC(=O)c3ccc4c(c3)OCCO4)cc2Cl)CC1,6.55% (active)
6,CC(C)C(=O)Nc1oc(-c2ccccc2)cc1C#N,-1.35%
7,Clc1cccc2c1C1CC2CCN1Cc1ccccc1 (stereo unspecified),-1.68%
8,Cc1cccc(N2Cc3ccccc3C2=NC(=O)c2ccc(Cl)nc2)c1,5.83% (active)
9,COc1ccnc(C(=O)N2CCC(Oc3cccnc3)CC2)c1,-0.13%
10,c1ccc(C2CNCc3c2ccc2ccccc32)cc1 (stereo unspecified),6.29% (active)
11,CC(C)(C)OC(=O)NCc1cc(F)ccc1/C=C/S(=O)(=O)NCCc1ccccc1,-0.58%
12,CC(C)C(C#CC1CC1)N(Cc1ccc2c(c1)OCO2)C(N)=NC(=O)/C=C/c1cccc(C(F)(F)F)c1 (stereo unspecified),0.1%
13,CCN(CC)C(=O)CC[C@H]1CC[C@]2(CCCN(Cc3ccc(Cl)cc3)C2)O1,-0.52%
14,Cc1cc(NCCc2c[nH]c3ccccc23)ccc1Oc1cccnc1,-1.55%
15,Cc1csc(NC(=O)c2ccc(C)s2)n1,6.44% (active)
16,Cc1ccc(Cn2cc(CN3[C@@H](CC(C)C)COc4ccc(Cl)cc4S3(=O)=O)nn2)cc1,-0.25%
17,N#Cc1cccc(C(=O)NCC2CCN(C(=O)C(=O)c3cc4ccccc4o3)CC2)c1,-1.58%
18,Cc1nc2ccc(NC(=O)C(F)(F)F)cc2o1,0.11%
19,CC(=O)N1CCCN(C2=Nc3ccccc3Sc3ccccc32)CC1,-0.4%
20,COC(=O)[C@]12C[C@H](CC(=O)N3CCOCC3)C(=O)N(Cc3ccc(Cl)cc3Cl)C1=C[C@H](C(C)C)O[C@@H]2C1CC1,-0.53%
21,Nn1c(SCC(=O)Nc2cccc3ccccc23)nnc1-c1cc(-c2ccc(F)cc2)n[nH]1,-1.52%
22,COc1ccc(C(=O)OCCN2CCN(C3CN(Cc4cn(Cc5ccccc5F)nn4)S(=O)(=O)C3)CC2)cc1OC (stereo unspecified),-3.13%

# Source: PubChem BioAssay AID652067 (The Scripps Research Institute Molecular Screening Center, 2013)
